Experimental data: the supplement of paper PMC11006884
The full data set covers some 6,500 targets. This sample favours those with a hit. About 2% of all pairs of compound and target were hits.

compound: COC(=O)C#Cc1ccccc1 [methyl 3-phenylpropiolate]; assay: log2 ratio of iodoacetamide-alkyne labeling of the cysteine site, DMSO over compound (competition); higher = stronger covalent engagement of the cysteine by the compound, active = 1 or more; settings: 500 µM; treatment time 1 h; system: HEK293T cell lysate
How it was run: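 The log2 competition ratio per cysteine is defined as mean reporter intensity in control channels over mean reporter intensity in compound channels. Lysate from HEK293T cells (2 mg/mL) received electrophile (500 µM) or vehicle for 1 h at ambient temperature, followed by iodoacetamide alkyne for 1 h. Samples were clicked to sCIP-TMT reagents, pooled, trypsin-digested overnight at 37 °C, streptavidin-enriched, acid-eluted and run on Orbitrap Eclipse LC-MS/MS with FAIMS, with quantification in FragPipe. Three replicates with duplicate channels were used, and any cysteine quantified in only one replicate was excluded.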

Chain of UniProt Q99798 (Q99798 whole entry, looked up): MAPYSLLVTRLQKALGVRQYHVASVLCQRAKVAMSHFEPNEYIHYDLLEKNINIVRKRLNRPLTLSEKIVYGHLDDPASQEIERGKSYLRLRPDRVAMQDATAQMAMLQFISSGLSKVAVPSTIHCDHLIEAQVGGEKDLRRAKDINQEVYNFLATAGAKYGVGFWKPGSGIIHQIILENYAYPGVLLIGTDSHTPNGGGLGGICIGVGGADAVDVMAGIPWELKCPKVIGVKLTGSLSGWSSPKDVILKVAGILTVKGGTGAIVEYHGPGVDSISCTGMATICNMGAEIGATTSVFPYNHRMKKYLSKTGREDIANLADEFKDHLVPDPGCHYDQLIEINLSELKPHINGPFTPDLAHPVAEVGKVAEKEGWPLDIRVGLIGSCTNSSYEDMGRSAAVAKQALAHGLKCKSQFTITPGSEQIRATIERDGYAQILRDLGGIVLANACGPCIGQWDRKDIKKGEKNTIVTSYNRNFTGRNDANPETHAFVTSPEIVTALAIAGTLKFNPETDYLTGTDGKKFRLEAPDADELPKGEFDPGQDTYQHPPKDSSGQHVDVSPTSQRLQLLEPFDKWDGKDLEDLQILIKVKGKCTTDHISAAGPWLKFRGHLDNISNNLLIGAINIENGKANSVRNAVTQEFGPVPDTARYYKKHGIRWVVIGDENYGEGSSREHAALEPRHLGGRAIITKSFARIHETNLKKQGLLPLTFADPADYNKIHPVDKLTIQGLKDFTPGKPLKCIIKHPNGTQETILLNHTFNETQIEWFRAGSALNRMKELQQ
Chain of UniProt Q8NEC7 (Q8NEC7 whole entry): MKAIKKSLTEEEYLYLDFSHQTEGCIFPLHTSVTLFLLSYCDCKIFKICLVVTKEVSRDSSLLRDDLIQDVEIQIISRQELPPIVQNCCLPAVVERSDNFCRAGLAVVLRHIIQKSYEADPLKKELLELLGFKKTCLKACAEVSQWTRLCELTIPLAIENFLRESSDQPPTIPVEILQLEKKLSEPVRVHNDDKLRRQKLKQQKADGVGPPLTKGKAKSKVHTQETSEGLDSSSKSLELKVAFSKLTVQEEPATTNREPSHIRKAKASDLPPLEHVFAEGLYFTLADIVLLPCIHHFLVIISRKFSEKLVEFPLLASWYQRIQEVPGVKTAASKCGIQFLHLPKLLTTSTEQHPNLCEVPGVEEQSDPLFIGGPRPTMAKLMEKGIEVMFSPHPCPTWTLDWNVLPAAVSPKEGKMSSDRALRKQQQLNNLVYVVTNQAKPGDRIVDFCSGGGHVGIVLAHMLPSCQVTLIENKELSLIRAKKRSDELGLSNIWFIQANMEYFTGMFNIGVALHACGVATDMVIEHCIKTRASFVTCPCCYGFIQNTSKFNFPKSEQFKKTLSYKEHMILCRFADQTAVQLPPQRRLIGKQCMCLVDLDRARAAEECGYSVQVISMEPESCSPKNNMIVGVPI
Chain of UniProt Q96HC4 (Q96HC4 whole entry, looked up): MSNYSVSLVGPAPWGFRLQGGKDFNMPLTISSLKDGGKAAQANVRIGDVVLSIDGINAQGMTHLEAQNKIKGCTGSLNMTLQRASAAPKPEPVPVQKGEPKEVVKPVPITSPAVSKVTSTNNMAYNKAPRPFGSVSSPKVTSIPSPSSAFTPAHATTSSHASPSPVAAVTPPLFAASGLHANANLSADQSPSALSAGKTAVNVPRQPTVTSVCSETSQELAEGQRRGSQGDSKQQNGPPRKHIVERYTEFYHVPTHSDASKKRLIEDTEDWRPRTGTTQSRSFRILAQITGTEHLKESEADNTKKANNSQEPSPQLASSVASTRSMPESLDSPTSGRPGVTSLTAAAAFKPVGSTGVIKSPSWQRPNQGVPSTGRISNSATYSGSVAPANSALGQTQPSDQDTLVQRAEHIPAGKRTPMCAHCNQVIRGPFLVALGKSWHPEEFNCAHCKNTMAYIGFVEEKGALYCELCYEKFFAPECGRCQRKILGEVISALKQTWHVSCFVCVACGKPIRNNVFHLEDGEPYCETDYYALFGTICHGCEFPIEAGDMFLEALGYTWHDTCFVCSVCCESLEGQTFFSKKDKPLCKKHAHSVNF
Chain of UniProt Q96KQ7 (Q96KQ7 whole entry, looked up): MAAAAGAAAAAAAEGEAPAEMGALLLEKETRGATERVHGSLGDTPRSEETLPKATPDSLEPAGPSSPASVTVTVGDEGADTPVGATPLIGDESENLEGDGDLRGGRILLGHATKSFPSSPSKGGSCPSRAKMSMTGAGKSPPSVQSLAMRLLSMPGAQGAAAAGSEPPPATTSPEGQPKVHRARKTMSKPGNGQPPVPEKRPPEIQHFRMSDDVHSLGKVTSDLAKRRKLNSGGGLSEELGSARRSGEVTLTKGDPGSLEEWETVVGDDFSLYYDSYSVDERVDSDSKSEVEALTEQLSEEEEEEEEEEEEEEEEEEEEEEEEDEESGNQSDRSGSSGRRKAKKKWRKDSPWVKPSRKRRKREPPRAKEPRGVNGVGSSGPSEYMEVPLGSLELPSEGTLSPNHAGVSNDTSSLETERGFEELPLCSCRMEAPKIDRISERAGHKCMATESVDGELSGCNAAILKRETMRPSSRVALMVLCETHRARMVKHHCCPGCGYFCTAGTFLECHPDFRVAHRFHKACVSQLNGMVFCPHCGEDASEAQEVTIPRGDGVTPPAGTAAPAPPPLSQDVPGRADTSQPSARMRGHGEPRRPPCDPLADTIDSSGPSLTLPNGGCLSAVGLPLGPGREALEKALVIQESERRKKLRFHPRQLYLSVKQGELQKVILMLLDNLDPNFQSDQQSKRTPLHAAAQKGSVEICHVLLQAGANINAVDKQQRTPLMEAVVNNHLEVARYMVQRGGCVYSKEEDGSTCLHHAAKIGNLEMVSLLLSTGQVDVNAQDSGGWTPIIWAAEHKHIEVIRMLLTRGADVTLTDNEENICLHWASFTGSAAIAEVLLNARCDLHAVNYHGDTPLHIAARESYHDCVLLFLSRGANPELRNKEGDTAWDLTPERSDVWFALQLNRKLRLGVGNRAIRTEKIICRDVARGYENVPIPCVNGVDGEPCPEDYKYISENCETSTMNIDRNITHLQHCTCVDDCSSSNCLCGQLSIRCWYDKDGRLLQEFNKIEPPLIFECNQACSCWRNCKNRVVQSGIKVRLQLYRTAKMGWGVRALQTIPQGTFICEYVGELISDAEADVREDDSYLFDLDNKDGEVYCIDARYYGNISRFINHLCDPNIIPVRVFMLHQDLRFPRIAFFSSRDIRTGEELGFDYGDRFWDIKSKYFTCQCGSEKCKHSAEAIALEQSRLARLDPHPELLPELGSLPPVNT
Chain of UniProt Q6AI12 (Q6AI12 whole entry, looked up): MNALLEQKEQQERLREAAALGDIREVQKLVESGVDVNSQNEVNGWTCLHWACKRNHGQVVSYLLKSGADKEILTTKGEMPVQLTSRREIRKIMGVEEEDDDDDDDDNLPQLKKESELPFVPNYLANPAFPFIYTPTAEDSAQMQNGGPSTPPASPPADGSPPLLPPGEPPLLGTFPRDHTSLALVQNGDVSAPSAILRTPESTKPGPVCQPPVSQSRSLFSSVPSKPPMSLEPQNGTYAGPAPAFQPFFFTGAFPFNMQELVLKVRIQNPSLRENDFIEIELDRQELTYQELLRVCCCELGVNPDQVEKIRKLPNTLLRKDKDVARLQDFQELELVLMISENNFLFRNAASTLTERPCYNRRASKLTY
Chain of UniProt Q96BH1 (Q96BH1 whole entry): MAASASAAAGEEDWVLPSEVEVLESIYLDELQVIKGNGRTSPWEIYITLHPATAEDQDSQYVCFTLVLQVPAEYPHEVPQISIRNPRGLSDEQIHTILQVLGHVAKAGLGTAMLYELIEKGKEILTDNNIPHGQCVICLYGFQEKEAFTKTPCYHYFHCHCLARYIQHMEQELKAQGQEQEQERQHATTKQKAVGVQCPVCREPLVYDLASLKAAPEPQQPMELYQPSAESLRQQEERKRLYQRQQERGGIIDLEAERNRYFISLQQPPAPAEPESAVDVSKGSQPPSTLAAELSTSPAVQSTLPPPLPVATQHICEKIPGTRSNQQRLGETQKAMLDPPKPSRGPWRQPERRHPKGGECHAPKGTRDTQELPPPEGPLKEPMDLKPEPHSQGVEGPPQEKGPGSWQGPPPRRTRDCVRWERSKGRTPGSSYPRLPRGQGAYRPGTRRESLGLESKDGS
Chain of UniProt Q8NFF5 (Q8NFF5 whole entry, looked up): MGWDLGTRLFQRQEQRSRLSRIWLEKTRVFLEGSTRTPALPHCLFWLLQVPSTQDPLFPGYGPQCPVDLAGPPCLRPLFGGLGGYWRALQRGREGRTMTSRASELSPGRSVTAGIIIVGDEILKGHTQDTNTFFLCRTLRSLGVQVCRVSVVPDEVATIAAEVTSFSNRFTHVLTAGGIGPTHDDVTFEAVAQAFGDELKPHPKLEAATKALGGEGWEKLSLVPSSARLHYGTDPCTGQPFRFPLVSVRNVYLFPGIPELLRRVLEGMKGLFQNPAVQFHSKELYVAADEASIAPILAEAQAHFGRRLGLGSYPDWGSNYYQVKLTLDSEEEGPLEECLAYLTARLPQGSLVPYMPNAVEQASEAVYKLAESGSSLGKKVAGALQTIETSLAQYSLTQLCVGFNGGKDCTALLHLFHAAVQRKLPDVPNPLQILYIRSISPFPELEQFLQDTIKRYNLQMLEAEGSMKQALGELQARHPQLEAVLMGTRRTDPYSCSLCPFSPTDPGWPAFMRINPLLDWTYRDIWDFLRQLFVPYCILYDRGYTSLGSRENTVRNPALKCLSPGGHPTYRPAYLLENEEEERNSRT
Chain of UniProt Q99497 (Q99497 whole entry, looked up): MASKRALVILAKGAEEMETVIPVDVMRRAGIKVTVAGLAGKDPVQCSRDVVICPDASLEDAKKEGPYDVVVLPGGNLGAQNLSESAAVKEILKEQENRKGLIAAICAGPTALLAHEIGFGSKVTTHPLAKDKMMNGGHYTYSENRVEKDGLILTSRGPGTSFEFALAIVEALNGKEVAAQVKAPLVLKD

log2 ratio of iodoacetamide-alkyne labeling, inactive:
NOC3L C683 (UniProt Q8WTT2) 0.191
PTCD3 C642 (UniProt Q96EY7) 0.535
LARP1 C502 (UniProt Q6PKG0) 0.269
ARID2 C1512 (UniProt Q68CP9) 0.438
INTS1 C643 (UniProt Q8N201) 0.127
UniProt Q99590_C478 0.396
UniProt Q7Z5K2_C251 0.11
ANKRD40 C209 (UniProt Q6AI12) 0.466
GBF1 C1766 (UniProt Q92538) 0.302
GTF3C2 C608 (UniProt Q8WUA4) 0.147
HIST2H3A C111 (UniProt Q71DI3) 0.0441
IRF2BP2 C16 (UniProt Q7Z5L9) 0.113
UniProt Q7RTV0_C46 0.211
DCUN1D4 C253 (UniProt Q92564) 0.287
GSTCD C335 (UniProt Q8NEC7) 0.19
EHMT2 C617 (UniProt Q96KQ7) 0.759
DDX54 C73 (UniProt Q8TDD1) 0.301
ZFYVE16 C174 (UniProt Q7Z3T8) 0.35
UniProt Q8WVB3_C244 0.59
IRF2BP2 C40 (UniProt Q7Z5L9) 0.276
UniProt Q8NB37_C154 0.389
DHX37 C1026 (UniProt Q8IY37) 0.317
GIGYF2 C289 (UniProt Q6Y7W6) -0.00206
PARK7 C53 (UniProt Q99497) -0.0888
MYBBP1A C942 (UniProt Q9BQG0) 0.523
DIDO1 C455 (UniProt Q9BTC0) 0.67
PDLIM5 C446 (UniProt Q96HC4) 0.0755
UniProt Q7RTV0_C11 -0.0735

log2 ratio of iodoacetamide-alkyne labeling, active:
ACO2 C448 (UniProt Q99798) 1.71
CNN2 C175 (UniProt Q99439) 1.04
CYFIP1 C98 (UniProt Q7L576) 1.78
RNF25 C360 (UniProt Q96BH1) 1.07
FLAD1 C499 (UniProt Q8NFF5) 1.06
MASTL C285 (UniProt Q96GX5) 1.02
AKAP1 C147 (UniProt Q92667) 1.02
